KB-V1 MDR tox: KB-V1 MDR subline cytotoxicity; KB-V1 MDR cells viability, CellTiter-Glo, 72 h; Potency, µM (series often up to 46.1 µM), usual class: cytotoxic; hit rate 3.4% among 400,000; AID 1347076; further: nearly all actives have a fitted effect of over 60% in size
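In this primary screen, KB-V1 cells overexpressing P-gp are incubated with library compounds (lowest to highest concentration) for 72 h at 37 degrees C before a luminescent ATP viability read.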
HT1080NT lethal: kills 2HG-producing HT-1080-NT fibrosarcoma cells; HT-1080-NT fibrosarcoma viability, CellTiter-Glo ATP luminescence, 48 h; hit rate 1.6% among 360,000; AID 686970; Potency, µM (titrated, usually from 46.1 µM), hits mostly cytotoxic;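 further: NT is the 2HG producing partner of a matched IDH1 knockdown line; nearly all actives have a fitted effect of over 55% in size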
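Viability of the 2HG-overproducing fibrosarcoma line after 48 hours of compound exposure at 37 degrees C was determined by luminescence with CellTiter-Glo, and concentration-effect curves were then fitted and categorized.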
MCF10A rereplic: DNA re-replication induction in MCF 10a cells | hit rate 2.9% among 350,000 | MCF 10A DNA re-replication, Hoechst nuclear intensity, 48 h | Potency, µM (series often up to 46.1 µM), actives largely listed as activators; further: nearly all actives have a fitted effect of over 50% in size
SW480 rerep: induces DNA re-replication in SW480 colon adenocarcinoma cells | Potency, µM (top dose mostly 46.1 µM), actives largely listed as activators | SW480 DNA re-replication, Hoechst DNA content imaging, 48 h | hit rate 1.8% among 340,000; further: nearly all actives have a fitted effect of over 55% in size
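250 cells/well; 23 nL cpd via pin tool; 48 hr, 37 C, 5% CO2; Hoechst 40 min; imager read of total nuclear intensity, ex 405/em 500-530 nm.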
HT1080 IDH1KD tx: toxicity to HT-1080 IDH1 knockdown cells (counter line). HT-1080 IDH1 knockdown viability, ATP luminescence, 48 h. Potency, µM (series often up to 46.1 µM), actives largely listed as cytotoxic. hit rate 2% among 360,000. AID 686971
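Using the IDH1-knockdown HT-1080 line run in the same batch and compound series as the NT line, viability after 48 h at 37 °C was determined by CellTiter-Glo luminescence and expressed as % activity.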
KB-3-1 cytotox: KB-3-1 parental cell cytotoxicity. KB-3-1 viability, CellTiter-Glo ATP luminescence, 72 h. Potency, µM (titrated, usually from 46.1 µM), usual class: cytotoxic. hit rate 1.4% among 400,000; further: nearly all actives have a fitted effect of over 60% in size
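Here the drug-naive KB-3-1 line serves as comparator for MDR sub-line selectivity; cells received compound titrations, 72 h at 37 °C, then CellTiter-Glo readout.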
Numbers stand for hits; 0 = inactive; ? = inconclusive; - = no result given; ! = a repeat was not active; [ ] = another dose, or the depositor's remark. Most compounds without a hit are left out; they make up all but 7.9% or so of the library. The call rests on the fitted dose curve; in most records, active means well fitted curve in the direction sought with a large enough effect; inconclusive means small, poorly fitted or top-dose-only effect, or another doubt; inactive means no such curve, though single readings can be large; an effect the other way counts as inactive or inconclusive.

SMILES	KB-V1 MDR tox	HT1080NT lethal	MCF10A rereplic	SW480 rerep	HT1080 IDH1KD tx	KB-3-1 cytotox
CC(Nc1c[nH]c(=O)[nH]c1=O)c1ccccc1 (stereo not given)	?	0	0	0	0	0
CCOC(=O)c1c2c(n(-c3ccc(OC)cc3)c1C)C(=O)C(=O)c1ccccc1-2	?	14.6µM	3.26µM	5.8µM	8.2µM	?
Cc1ccc2oc(C(Cl)(Cl)Cl)cc(=O)c2c1	0	10µM	0	0	?	0
CCC1(C)Cc2c(sc3nnn(Cc4ccccc4Cl)c(=O)c23)CO1 (stereo not given)	20.6µM	0	16.4µM	0	0	0
CC(C)N(Cc1ccccc1)C(=O)c1nc(-c2ccc(Cl)cc2)n2c1CCCCC2	16µM	-	-	-	-	0
CCCCNC(=O)C1(C)CCN1C(=O)c1ccc2sccc2c1 (stereo not given)	0	0	-	-	0	0
Cc1ccc(C)c(S(=O)(=O)c2nnn3c2nc(NC(C)C)c2sccc23)c1	?	-	-	-	-	0
Fc1ccccc1CSc1nnc(-c2cccnc2)o1	0	0	0	0	0	0
CC(NC1=CC(=O)c2cccnc2C1=O)C(O)c1ccccc1 (stereo not given)	15µM	18µM	3.7µM	12µM	6.5µM	8.2µM
COCCNCCCOc1ccc(C(C)(C)c2ccccc2)cc1	?	0	20.6µM	0	0	0
CCOCC(=O)Nc1ccc(-c2cn3c(C)csc3n2)cc1	0	-	-	-	-	0
Cc1cc(C)n(CC(O)Cn2c3ccccc3c3ccccc32)n1 (stereo not given)	0	0	?	0	?	0
O=C(NCC1CCCN1S(=O)(=O)c1cccs1)c1ccc([N+](=O)[O-])cc1 (stereo not given)	0	0	0	?	0	0
CCC(CO)Nc1nc2ccc(Cl)cc2c2ccccc12 (stereo not given)	0	?	?	?	18µM	0
COc1ccccc1CCc1nnc(CCC(=O)N(C)Cc2cccc3ncccc23)o1	8.2µM	0	?	0	0	0
Cc1ccc(C(=O)Nc2ccc(C(=O)N/N=C/c3c[nH]c4ccccc34)cc2)cc1	0	0	?	0	?	0
O=C1Cc2cc(S(=O)(=O)N3CCN(c4ccc(Cl)cc4)CC3)ccc2N1	?	-	-	-	-	0
Cc1ccc(S(=O)(=O)Cc2ccc(C(=O)NCc3ccc4c(c3)OCO4)o2)cc1	9.2µM	0	0	0	0	0
O=C(NCc1ccccc1)C1CCC(=O)N(CCCN2CCCC2=O)C1 (stereo not given)	0	0	0	0	0	0
O=S(=O)(c1ccc2nc(Cc3ccccc3)[nH]c2c1)N1CCOCC1	0	0	0	?	0[9.24 µM]	0
Oc1c(C(c2ccccn2)N2CCC(Cc3ccccc3)CC2)cc(Cl)c2cccnc12 (stereo not given)	2.6µM	?	16µM	?	21µM	?
Cc1ccc(Cl)cc1NC(=O)NCc1cccn1Cc1ccc(F)cc1	0	-	-	-	-	0
CC1CCN(C(=O)CSc2nc3ccccc3c(=O)n2Cc2ccc3c(c2)OCO3)CC1	4.6µM	?	?	0	0	?
CCN(C[C@H]1N[C@@](Cc2ccccc2)(C(=O)OC)[C@H]2C(=O)N(C)C(=O)[C@@H]12)S(=O)(=O)c1ccc(-c2ccccc2)cc1	?	0	?	?	0	0
COc1ccc(-c2nc(Cn3c(SCc4ccc(F)cc4)nc4ccncc43)c(C)o2)cc1OC	0	23µM	3.7µM	0	?	?
SMILES	KB-V1 MDR tox	HT1080NT lethal	MCF10A rereplic	SW480 rerep	HT1080 IDH1KD tx	KB-3-1 cytotox
N=c1c2c(-c3ccccc3)c(-c3ccccc3)n(Cc3ccco3)c2ncn1Cc1ccco1	?	16µM	?	0	21µM	16µM
CCc1cccc(NC(=O)Cc2ccc(OC)c(OC)c2)c1	16µM	0	0	0	0	?
C[n+]1c(/C=C/c2ccc(O)cc2)ccc2ccccc21	?	0	0	0	0	?
CCC(=O)N1N=C(c2ccccc2)CC1c1ccc([N+](=O)[O-])cc1 (stereo not given)	14.6µM	0	0	?	0	0
COc1ccc(-c2csc(NC(=O)Cc3ccccc3)n2)cc1OC	0	0	0	0	0	0
O=C(Nc1nccs1)c1ccc(Br)cc1	0	0	0	15µM	0	0
CCOc1ccc(C2C=C(c3ccccc3)Nc3nnnn32)cc1 (stereo not given)	0	0	0	0	0	0
O=S(=O)(c1ccc(Br)cc1)N1CCCN(Cc2cccc(F)c2)CC1	0	0	?	21µM!	0	0
O=C(CSc1ccc(Cl)cc1)N1CCN(c2ccc(Cl)cc2[N+](=O)[O-])CC1	?	?	18µM	0	?	0
Cc1cccc(C)c1-n1nnnc1-c1nc2cc(Br)ccc2[nH]c1=O	0	0	-	-	0	0
COc1cc(SC)ccc1C(=O)NCc1ccccc1	21µM	0	0	0	0	0
COc1ccc(NC(=O)c2ccccc2NC(=O)CN2CCCCCC2)cc1	0	0[9.24 µM]	0	0	0	0
COn1c2c(c3c4nonc4ccc31)CCCC2	18µM	0	0	0	?	0
FC(F)c1nc2nc(Cl)c(Cl)nc2[nH]1	0	0	-	-	?	?
CC1(C)Cc2c(cnn2-c2ccccc2)C(=O)/C1=N\NC(=O)c1ccncc1	0	0	0	0	0	0
Cn1c(CN2CCCCC2)nc2cc(NC(=O)c3ccccc3)ccc21	8.2µM	0	0	0	0	0
CCN(CC)Cc1nc2c(c(=O)[nH]1)C1(CCCCC1)Cc1ccccc1-2	0	0	5.8µM	?	0	0
CC(=O)/C(N=Nc1ccc2c(c1)OCCO2)=C(\C)O	0	0	0	0	0	0
COc1cc(C)c(/C=C(\C#N)C(=O)Nc2cccc(C)c2)cc1C(C)C	0	0	21µM	0	0	0
O=C(Nc1ccccc1Br)c1cc[n+]([O-])cc1	0	0	?	0	0	0
C(=N\Nc1nc2ccccc2[nH]1)/c1c[nH]c2ccccc12	0	16.4µM	?	0	?	0
Cc1ccc2c(c1)c1c(c(=O)n(-c3ccccc3C)c(=O)n1Cc1ccccc1F)n2C	0	-	-	-	-	0
CCCCc1c(CCC)c(=N)c2ccccc2n1C	0	0	?	0	20.6µM	?
O=C(NNc1cccc(Cl)c1)c1cccnc1Oc1ccccc1	0	?	?	0	6.51µM	0
O=C(COC(=O)c1n[nH]c2ccccc12)NCCc1ccccc1	0	0	0	0	0	0
CNc1nc(Cl)nc2ncn(C)c12	0	0	0	0	0	0
O=C(CSc1ccccn1)Nc1ccc2c(c1)C(=O)c1ccccc1C2=O	?	?	?	0	21µM	0

Assay outcomes from PubChem.
